Sampled rows, rich in hits. Any-hit rate of the full collection: about 3.5%.
Pf apPOL inh – Pf-apPOL DNA polymerase inhibition; Recombinant Pf-apPOL, molecular beacon fluorescence, 1.5 h; inhibition, % at 10 µM; 210,000 tested, 0.25% active
mHTT-CaM PPI inh – mHTT-calmodulin interaction abrogation | P42858 | AlphaScreen His-mHTT/GST-CaM binding, luminescence | AID 1671202 | inhibition, % at 15 µM | 190,000 tested, 3.6% active;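 note: 0% = both proteins with DMSO and 100% = one protein alone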
Numbers without * were called inactive; i = inactive; . = not tested or not shown; ! = not confirmed by another sample. Cut-off read from the data, not from the text of the source: active = inhibition above about 50%; inactive = the rest.

SMILES | Pf apPOL inh | mHTT-CaM PPI inh
O=Cc1cc(Cc2ccccc2)cc(Br)c1O | -3.4 | 99.6*
Cc1cccc(NC(=O)CN2C(=O)C(c3ccc(F)cc3)=NC23CCCC3)c1C | -3.9 | -0.4
O=C(c1ccc(N2CCCC2)nn1)N1CCN(c2ncccn2)CC1 | -3.0 | -8.6
CC1C(=O)N(Cc2cn(Cc3ccco3)nn2)CCS(=O)(=O)N1Cc1ccc(-c2ccccc2C(F)(F)F)cc1 (centres undefined) | -3.0 | 67.9*
Cc1cccc(S(=O)(=O)NC2CCN(c3ncnc4c3CCC4)C2)c1 (centres undefined) | 3.7 | 4.5
O=C1Cc2cc(NS(=O)(=O)c3ccccc3Cl)ccc2N1 | -2.7 | -16.7
COc1ccc(C2Nc3c(Cl)cccc3C3C=CCC32)cc1[N+](=O)[O-] (centres undefined) | -3.8 | 52.0*
CC(C)C1C(=O)N(Cc2cn(CCC3OCCO3)nn2)CCS(=O)(=O)N1Cc1ccc(-c2ccccc2)cc1 (centres undefined) | -15.2 | 43.6
Cc1nnc(N2C(=O)C(O)=C(C(=O)c3ccco3)C2c2ccc(Cl)cc2)s1 (centres undefined) | -2.2 | 78.1*
Cc1cc([N+](=O)[O-])ccc1NC(=O)c1cc(Br)ccc1Cl | 1.3 | 0.4
CCN(c1ccc(C)c(C)c1)S(=O)(=O)c1ccc2c(c1)CC(C)N2C(C)=O (centres undefined) | -1.1 | 70.0*
O=C1NN(c2cccc(Br)c2)C(=O)/C1=C/c1ccccc1 | -1.3 | 19.0
O=C(Nc1ccc(F)cc1F)N1CCC2(CC1)Nc1cc(F)ccc1-n1cccc12 | 1.3 | 49.6
CC(C)(C)NC(=O)CCC1CCCCC1 | -3.2 | -11.2
Cc1cc(I)c(O)c(C=Nc2cc(C)ccc2O)c1 | -5.6 | 45.0
N#C/C(=C\c1ccc(O)c(O)c1)c1nc(-c2cccc([N+](=O)[O-])c2)cs1 | 1.0 | 66.4*
CN(CC(=O)N1CCN(c2ccc(F)cc2)CC1)S(=O)(=O)c1ccc(Cl)cc1 | -3.8 | 11.7
CC1=NN(c2nc(-c3ccccc3)cs2)C(=O)/C1=C/c1ccco1 | 8.7 | 76.0*
CCc1nnc2c(NC(=O)Cc3ccsc3)cccn12 | 21.2 | 10.1
COc1cccc2c1OC1(CCCCC1)N1N=C(c3ccco3)CC21 (centres undefined) | -17.7 | 32.0
O=C(Nc1nc(-c2ccccn2)cs1)c1ccc(Oc2ccccc2)cc1 | -5.1 | 94.0*
O=C(NC(Nc1ccc(Br)cc1)C(=O)c1ccccc1)c1cccs1 (centres undefined) | -1.5 | 63.0*
O=C(NCCc1cccs1)C1CCN(c2cnn(Cc3ccccc3)c(=O)c2)CC1 | -7.8 | -1.6
CCCC(CCC)C(=O)Oc1cc(C)[nH]c(=O)c1[N+](=O)[O-] | -9.5 | 87.3*
CC(=O)N(C)c1ccc(NC(=O)CC(C)c2ccccc2)cc1 (centres undefined) | -2.7 | -3.1
SMILES | Pf apPOL inh | mHTT-CaM PPI inh
CC(NC(=O)CC1Sc2ccccc2NC1=O)C(C)(C)C (centres undefined) | 1.9 | -11.8
CCN(CC)S(=O)(=O)c1ccc(C(=O)Nc2nnc(-c3ccc(OC)cc3OC)o2)cc1 | -12.3 | 3.0
CCCCOc1ccc(/C=C2N=C(/C=C/c3ccccc3)OC\2=O)cc1 | -5.3 | -3.0
Cc1ccc(-n2nc(C)c3sc(N4CCCN(C(=O)C5CCCC5)CC4)nc32)cc1 | -2.2 | 26.1
CCCCC[C@H]1CN(CCc2ccccc2)C(=O)[C@@H]1CC(=O)NCc1ccc(OC)cc1 | -5.2 | 75.1*
Cc1ccc(C)n1-c1ccc(Cl)c(C(=O)NN)c1 | 9.4 | 36.4
Cc1ccc(-c2csc(/C(C#N)=C/c3cccc(O)c3)n2)cc1 | -3.8 | 97.1*
CCN(C)C(=O)c1cnc(-c2cccc(C)c2)nc1N(C)C | -6.5 | 1.1
COc1cc([N+](=O)[O-])ccc1N=Cc1nc(-c2cc(OC)c(OC)c(OC)c2)oc1O | -1.9 | 2.0
CC(=O)n1cc(/C=C2\C(=O)NN(c3ccccc3)C2=O)c(-c2ccc(F)cc2)n1 | -2.5 | 54.0*
Cc1ccc(CNC(=O)C2CCN(c3nn4c(=O)c5c(nc4s3)CCCC5)CC2)cc1 | 2.9 | 89.1*
Cc1ccc(S(=O)(=O)N2CCCC(C)(C(=O)NCc3ccccc3C)C2)cc1C (centres undefined) | -3.9 | 77.1*
COc1ccc(OC)c(N2CCN(C(=O)c3ccccc3C)C(C)C2=O)c1 (centres undefined) | 3.3 | -8.9
CC(=O)N1CCc2cc(C(=O)N(C)C)ccc21 | -1.3 | 3.2
CCOc1ccc(NC(=O)Nc2nnc(C(C)c3ccccc3)s2)cc1 (centres undefined) | -51.3 | -4.5
Cc1ccc(-c2csc3c(=O)n(Cc4ccccn4)cnc23)cc1 | -13.6 | -9.5
O=C(Nc1ccccc1F)c1ccc2nc(-c3ccco3)c(-c3ccco3)nc2c1 | 2.8 | -0.6
O=C(c1csc(-c2ccncc2)n1)N1CCC(N2CCCCC2)CC1 | -2.0 | -10.9
CCOC(=O)C1CCN(S(=O)(=O)c2ccc3[nH]c4c(c3c2)CCCCC4)CC1 | -4.9 | 71.3*
CC1=CC(=O)C(C(C)C)=C/C1=N\OC(=O)c1ccccc1C | 1.7 | i
O=C(c1ccc(OCC2CCCN2C(=O)C2CCC2)cc1)N1CCCC1 (centres undefined) | -0.4 | -0.6
O=C(OCc1cc(-c2ccc3c(c2)OCCO3)on1)c1cc(-c2ccco2)n[nH]1 | 67.0* | 69.3*
O=C(O)c1ccc2c(c1)C1C=CCC1C(c1cccc([N+](=O)[O-])c1)N2 (centres undefined) | -2.1 | 84.7*
CCN1N=C(C(=O)N2CCC(C)CC2)S(=O)(=O)c2ccc(Cl)cc21 | -1.0 | -5.3
CCCCOc1ccc(C(=O)Nc2ccc(N3CCCC3=O)cc2)cc1 | 2.7 | 88.3*
SMILES | Pf apPOL inh | mHTT-CaM PPI inh
Cc1ccccc1-n1nc2c(c1NC(=O)CC13CC4CC(CC(C4)C1)C3)CSC2 | -9.1 | 0.0
Cc1ccc(C(=O)/C=C/C=C/C=C/N(C)C)o1 | -3.8 | 73.8*
CC1=NS(=O)(=O)N(C)C=C1C(=O)OCc1ccccc1C | -3.7 | -16.6
Cc1ccc(OCC(=O)N2CCCCC2CCN2CCCCC2)cc1C (centres undefined) | -7.3 | 54.3*
Oc1ccc2ccccc2c1SSc1c(O)ccc2ccccc12 | -0.4 | 100.3*
O=C1OC(C2CCCCC2)=N/C1=C/c1cccc(F)c1 | -2.5 | 4.0
COc1ccc(NC(=O)CN(c2ccc(Cl)cc2)S(C)(=O)=O)cc1Cl | 5.7 | -2.4
CC(=O)c1ccc2c(c1)C(=O)c1cc(C(C)=O)ccc1-2 | -3.7 | -3.0
CCC(O)c1ccc(OC)c(OC)c1 (centres undefined) | -4.4 | 0.2
CCCC(=O)N1CCCC(c2ccnc(Nc3ccc(F)cc3)n2)C1 (centres undefined) | -4.5 | 2.1
COc1ccccc1CNC(=O)c1ccc(C)cc1Cl | 4.8 | -5.9

Screens (PubChem)
